High-throughput results as filed in PubChem.
BAZ2B inh: BAZ2B (human) inhibition; Q9UIF8; AlphaScreen BAZ2B-H3K14Ac peptide displacement; Potency, µM (highest dose often 114 µM), for the others: at the top dose activity change, negative = inhibition, usual class: inhibitors; actives 4.4% (n = 360,000); AID 504333; also: % is scaled to controls: 0 for no effect and ±100 for the full control effect; nearly all actives have a fitted effect of over 60% in size
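Multi-concentration screen (max 110 uM) measuring displacement of acetylated histone H3 peptide from BAZ2B by AlphaScreen, using 50 nM protein, 50 nM peptide and 10 ug/mL streptavidin donor plus Ni-chelate acceptor beads.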
12-LOX inh: ALOX12 (human) lipoxygenase inhibition; purified 12hLO, xylenol orange hydroperoxide absorbance; Potency, µM (titrated, usually from 108 µM), inactives show top-dose activity change, negative = inhibition, most hits filed as inhibitors; actives 1.1% (n = 580,000); AID 1671190; also: % is scaled to controls: 0 for no effect and ±100 for the full control effect
Target sequence (P18054 whole entry, looked up): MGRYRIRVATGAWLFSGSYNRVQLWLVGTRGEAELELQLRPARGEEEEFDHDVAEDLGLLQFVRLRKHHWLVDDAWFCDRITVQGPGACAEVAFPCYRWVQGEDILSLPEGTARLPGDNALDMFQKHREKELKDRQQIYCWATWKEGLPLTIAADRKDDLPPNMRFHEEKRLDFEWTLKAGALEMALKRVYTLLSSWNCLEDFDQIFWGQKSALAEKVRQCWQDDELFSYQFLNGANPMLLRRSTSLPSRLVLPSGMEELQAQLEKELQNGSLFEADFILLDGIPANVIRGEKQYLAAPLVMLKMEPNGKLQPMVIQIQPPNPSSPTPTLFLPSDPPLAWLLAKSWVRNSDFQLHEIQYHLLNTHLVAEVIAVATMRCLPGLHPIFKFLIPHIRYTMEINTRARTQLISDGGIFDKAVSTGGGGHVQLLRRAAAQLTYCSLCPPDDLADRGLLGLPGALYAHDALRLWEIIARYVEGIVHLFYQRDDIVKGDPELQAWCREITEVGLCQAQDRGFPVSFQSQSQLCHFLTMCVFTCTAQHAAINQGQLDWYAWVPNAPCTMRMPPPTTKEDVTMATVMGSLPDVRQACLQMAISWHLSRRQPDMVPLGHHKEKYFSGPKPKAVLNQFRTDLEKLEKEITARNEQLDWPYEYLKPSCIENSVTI
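Purified human 12hLO (150 nM final) in 25 mM Hepes, 0.01% Triton X-100, pH 7.0 was preincubated 15 min at room temperature with compound. Then 40 uM arachidonic acid was added, 30 min. Hydroperoxide was read by Fe-XO absorbance ratio 573/405 nm.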
JMJD2A Tudor inh: inhibitors of human JMJD2A Tudor domain | AlphaScreen JMJD2A-Tudor / H3K4me3 peptide binding | Potency, µM (titrated, usually from 114 µM), inactives show top-dose activity change, negative = inhibition, usual class: inhibitors | O75164 | actives 4.4% (n = 390,000); also: % is scaled to controls: 0 for no effect and ±100 for the full control effect; nearly all actives have a fitted effect of over 50% in size
HP1b chromo inh: HP1-beta chromodomain-methylated histone interaction inhibition; P83916; AlphaScreen HP1-beta / biotin-H3K9me3 peptide binding; Potency, µM (titrated, usually from 114 µM), inactives show top-dose activity change, negative = inhibition, most hits filed as inhibitors; actives 0.56% (n = 390,000); AID 540317; also: nearly all actives have a fitted effect of over 70% in size
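Compound inhibition of the preformed complex between 50 nM HP1-beta and 50 nM biotinylated H3K9me3 peptide was read by AlphaScreen. Buffer was PBS pH 7.4 with 0.01% Tween-20. Incubations ran 30 min at room temperature, with 10 ug/mL donor/acceptor beads.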
Sfp PPTase inh: inhibitors of Bacillus subtilis Sfp phosphopantetheinyl transferase; Potency, µM, for inactives: largest response in the series, negative = inhibition, hits mostly inhibitors; AID 1490; Q9F4F7; Biochemical Sfp PPTase activity, qHTS; actives 3.5% (n = 310,000);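 also: the enzyme is Sfp with the accession as filed and its product quenches rhodamine fluorescence; 0% = enzyme reaction without inhibitor and -100% = no enzyme wells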
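Fluorescence-quenching assay with 15 nM Sfp, 5 uM rhodamine-CoA and 12.5 uM BHQ-2-labelled ybbR peptide in pH 7.6 Hepes/MgCl2 buffer. Enzyme was pre-incubated with compound for 15 min at room temperature. Rate was taken from the 30-min fluorescence change (525/598 nm).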
G9a inh: G9a (human) methyltransferase inhibition | G9a H3K9 monomethylation, AlphaScreen, 2 h | Potency, µM (doses to about 102 µM), without a hit: at the highest dose activity, negative = inhibition, usual class: inhibitors | actives 8.8% (n = 350,000); also: % is scaled to controls: 0 for no effect and ±100 for the full control effect; nearly all actives have a fitted effect of over 75% in size
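G9a (20 nM) preincubated 15 min RT with compounds, then 500 nM biotinylated H3K9 peptide and 20 uM SAM added; 2 h RT reaction. Monomethyl-H3K9 product detected by AlphaScreen with anti-H3K9me1 antibody, streptavidin donor and anti-rabbit IgG acceptor beads.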
Active calls of the source: *; u = inconclusive; x = no result given; ! = repeats disagree; [ ] = dose if it differs, or a comment. Sampled rows, rich in hits. Any-hit rate of the full collection: about 8.7%. Calls follow the shape of the dose curve; as a rule, active = well fitted curve in the direction sought with a large enough effect; inconclusive = small, poorly fitted or top-dose-only effect, or another doubt; inactive = no such curve, though single readings can be large; an effect the other way counts as inactive or inconclusive. Potency is read from the fitted curve at half-maximal effect.

SMILES | BAZ2B inh | 12-LOX inh | JMJD2A Tudor inh | HP1b chromo inh | Sfp PPTase inh | G9a inh
O=C(O)Cn1c(CCS(=O)(=O)c2ccc(Br)cc2)nc2ccccc21 | -18% | -5% | -16% | -3% | 10% | 45µM*
COc1ccc(-c2ccnc(N[C@H]3CO[C@H]4[C@@H]3OC[C@H]4OCC(N)=O)n2)cc1 | x | 22%[176 µM] | x | x | x | x
CCOC(=O)c1c(NC(=O)COc2ccc(Br)cc2)sc(C(C)=O)c1C | -2% | -24% | -11% | -7% | x | 14µM*
CNC(=O)c1cccc(CNC(=O)C(C)(C)NC(=O)OC(C)(C)C)c1 | x | 0% | x | x | x | x
O=S(=O)(NCC(c1ccc2c(c1)OCO2)N1CCOCC1)c1ccc(Br)cc1 (stereo not drawn) | 0% | -20% | -6% | 29% | x | -13%
COc1ccc(Cn2c(=O)[nH]c3cc(C(=O)NCCCN4CCCCCC4)ccc3c2=O)cc1 | -24% | u | 14µM* | 1% | 6% | 56µM*
Cc1ccc(NC(=S)NCCC2=CCCCC2)cc1 | -11% | u | -7% | 3% | -1% | 14%
Cc1cc(C)c2c(=O)n(CC(=O)N3CCC(N4CCCCC4)CC3)sc2n1 | 3% | 0% | 3.2µM* | 3.5µM* | 8.9µM* | 1µM*
COCCN1CCOc2nc(-c3ccc(C(=O)N(C)C)cc3)ncc2C1=O | x | -10%[176 µM] | x | x | x | x
N#Cc1c2c(c(-c3ccco3)[nH]c1=O)CCCC2 | 10% | -19% | -16% | 43% | 17% | 27%
COc1ccc(C)cc1NC(=O)CN1CCN(c2ccc(F)cc2)CC1 | u | 316% | u | -9% | -13% | -15%[59 µM]
CCn1nc(C(=O)Nc2cccc(S(=O)(=O)N3CCCCCC3)c2)c2ccccc2c1=O | x | 3% | x | x | x | x
COc1ccc(-c2nc(C3CC(=O)N(c4ccc(C)cc4)C3)no2)c(C)c1 (stereo not drawn) | x | 8% | x | x | x | x
CCn1c2ccccc2c2cc(CN3CCN(C(=O)c4ccco4)CC3)ccc21 | u | 0.56µM* | 35µM* | u | 56µM* | u
CCOC(=O)C(c1ccccc1)C(C(=O)OCC)c1ccccc1 (stereo not drawn) | x | 38% | x | x | x | x
COc1ccc(Cl)cc1NC(=O)c1ccc2c(SCC(=O)O)c3c(nc2c1)CCCC3 | -2% | -27% | -34% | u | -1% | 50µM*
C=C(C)C(=O)Nc1cccc(C2=NOC3(C2)C[C@@H](C(N)=O)N(C(=O)c2cc([N+](=O)[O-])cc([N+](=O)[O-])c2)C3)c1 (stereo partly drawn) | 28µM* | -13% | 28µM* | 20µM* | 3% | u
CC1CCN(C(=O)CSc2nnc(CN3CCOCC3)n2-c2ccccc2)CC1 | -2% | -3% | -1% | 31% | 71µM* | -29%[12.7 µM]
Clc1ccc(-c2cnnc(-c3ccccn3)n2)cc1 | x | 2% | 10µM* | 31% | x | x
CCOc1cc(C2/C(=C(\O)c3cc(C)ccc3C)C(=O)C(=O)N2CCN(C)C)ccc1O (stereo not drawn) | -10% | 0% | u | 26% | -20% | -16%[12.7 µM]
Clc1ccc(C2=NNC(=NCc3ccc4c(c3)OCO4)SC2)cc1 | -35% | u | u | -37% | -17% | 28µM*
COc1cc(/C=N/N2CCOCC2)ccc1OCc1ccccc1 | u | -4% | u | -31% | 9% | -5%
CCOC(=O)c1c(N)sc2c1CCSC2 | u | 38% | -33% | -10% | -29% | 50µM*
O=C(O)c1cc(-c2ccccn2)nc2ccc(F)cc12 | x | 3% | x | x | x | x
O=c1[nH]c(/C=C/c2ccc3c(c2)OCO3)c([N+](=O)[O-])c(=O)[nH]1 | -4% | x | x | x | 14% | u
SMILES | BAZ2B inh | 12-LOX inh | JMJD2A Tudor inh | HP1b chromo inh | Sfp PPTase inh | G9a inh
O=S(=O)(c1ccc(-c2nc3ccccc3s2)cc1)N1CCCCCC1 | x | -6% | x | x | x | x
NC(=O)c1ccc(NC(=O)COC(=O)c2cc3c(s2)CCC3)cc1 | x | -12% | u | u | x | x
CCOC(=O)c1[nH]c2c(c1-c1ccc(OC)cc1)C(=O)CC(c1ccc(OC)c(OC)c1)C2 (stereo not drawn) | u | 57% | -30% | 62% | -10% | 50µM*
CCOc1ccc(OCC)c(NC(=O)CN2CCN(c3cccc(C)c3)CC2)c1 | 40µM* | u | 7.9µM* | 25µM* | 25µM* | 3.5µM*
COc1c(OC)c(O)c2c(=O)cc(-c3c(O)cccc3O)oc2c1OC | -22% | u | -28% | 8% | 20µM* | 13%[12.7 µM]
O=C(CN1CCCCCC1)Nc1cccc(NC(=O)CN2CCCCCC2)c1 | -6% | u | -6% | 18% | 5% | 12%[0.501 µM]
Cc1snnc1C(=O)NC(=S)Nc1ccccc1 | -18% | u | -28% | -6% | 40µM* | u
O=C(NCCCN1CCCCC1)c1ccc2c(c1)ncn2C1CCCC1 | -19% | -1% | -8% | 43% | 3% | 45µM*
Cc1cc(C)c(S(=O)(=O)/N=C2\C=CC(=O)C(Cl)=C2)c(C)c1 | -12% | x | 32µM* | u | 50µM* | 7.9µM*
COc1ccccc1CN1CC(C(=O)N(C)Cc2ccc(C)o2)CCC1=O (stereo not drawn) | -19% | -3% | -8% | 23% | 45µM* | 35µM*
C=C(C)C(=O)Oc1ccc(N=Nc2ccc(C)cc2)ccc1=O | x | 22µM* | 3.5µM* | 10µM* | x | x
CCc1ccc(-c2cc(C)no2)cc1S(=O)(=O)Nc1cc(Cl)ccc1OC | x | -1% | x | x | x | x
CN1CCN([C@H]2[C@@H]3OC[C@@H](O3)[C@@H](NCc3ccc(-c4ccccc4)cc3)[C@@H]2O)CC1 | x | 82%[176 µM] | x | x | x | x
Cc1cc(CSc2ncccc2C(=O)Nc2ccnn2Cc2cccnc2)no1 | x | -11% | x | x | x | x
CN(C)c1ccc(NC(=O)Cn2nnc3sc4c(c3c2=O)CCC(C(C)(C)C)C4)cc1 (stereo not drawn) | u | u | u | -10% | x | 4.5µM*
CCOc1ccc(C(=O)N2CCCC(c3noc(COc4ccccc4)n3)C2)cc1 (stereo not drawn) | x | -3% | x | x | x | x
O=C(CN1CCCN(S(=O)(=O)c2ccc(F)cc2)CC1)Nc1c(Cl)cccc1Cl | -1% | 11% | -6% | 5% | -5% | -12%
Cc1cc(N/N=C/c2cccc(Br)c2)nc2ccccc12 | 7% | -19% | -16% | 29% | 20µM* | 74%[59 µM]
CCc1ccc(N2CCN(CCNC(=O)Nc3ccc(OC)cc3)CC2)cc1 | -6% | u | -18% | 7% | 8% | 0%[0.501 µM]
COc1ccc(S(=O)(=O)Nc2ccc3c(c2)CCC3)cc1 | 6% | u | 10µM* | -12% | 4% | -8%
Cc1cc(C)cc(N=c2c([N+](=O)[O-])nn(-c3cccc(Cl)c3)n2O)c1 | u | -1% | u | -33% | -5% | 40µM*
Cc1onc(-c2ccccc2)c1C(=O)O/N=C(\N)c1ccc([N+](=O)[O-])o1 | -38% | 66% | -32% | 15% | 20% | 45µM*
O=c1c2cc(N3CCOCC3)ccc2[nH]c(=S)n1CCCN1CCCCCC1 | -5% | -60% | -1% | 20% | -11% | -12%[12.7 µM]
